Assay outcomes as filed in PubChem.
Hits are enriched below; roughly 8.7% of the tested compounds scored in any of these assays.
12-LOX inh – Primary qHTS assay for inhibitors of human arachidonate 12S-lipoxygenase (ALOX12): Round 2. purified 12hLO, xylenol orange hydroperoxide absorbance. Potency, µM (top dose mostly 108 µM), without a hit: at the highest dose activity change, negative = inhibition, actives largely listed as inhibitors. hit rate 1.1% among 580,000. AID 1671190, 2021; further: on the % scale 0 is the no-effect control and ±100 the full control effect
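Hydroperoxide product was detected by ferrous iron/xylenol orange as the 573 to 405 nm absorbance ratio. Arachidonic acid at 40 uM (final) was turned over for 30 min at room temperature by 150 nM human 12hLO, pH 7.0 Hepes buffer, after 15 min compound preincubation.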
BAZ2B block – qHTS Assay for Inhibitors of BAZ2B; Bromodomain adjacent to zinc finger domain protein 2B (Homo sapiens), Q9UIF8; AlphaScreen BAZ2B-H3K14Ac peptide displacement; Potency, µM (doses to about 114 µM), without a hit: top-dose activity change, negative = inhibition, usual class: inhibitors; hit rate 4.4% among 360,000; AID 504333, 2011; further: on the % scale 0 is the no-effect control and ±100 the full control effect; nearly all actives have a fitted effect of over 60% in size
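AlphaScreen displacement: compounds (up to 110uM) incubated 30 min at room temperature with a preformed 50 nM BAZ2B/50 nM biotinylated H3K14Ac peptide complex in PBS pH 7.4 with Tween-20. Donor and acceptor beads at 10 ug/mL final added, 20 min light-protected before reading.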
Sfp inh – qHTS Assay for Inhibitors of Bacillus subtilis Sfp phosphopantetheinyl transferase (PPTase); 4'-phosphopantetheinyl transferase ffp (Bacillus subtilis), Q9F4F7; Biochemical Sfp PPTase activity, qHTS; Potency, µM, for the others: largest response in the series, negative = inhibition, most hits filed as inhibitors; hit rate 3.5% among 310,000; AID 1490, 2009;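 further: the enzyme is Sfp with the accession as filed and its product quenches rhodamine fluorescence; 0% = enzyme reaction without inhibitor and -100% = no enzyme wells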
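Compounds were incubated with enzyme (final 15 nM) for 15 min at room temperature before substrate addition started the reaction. Fluorescence at 525 nm excitation, 598 nm emission was recorded immediately and after 30 minutes.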
HP1b chromo inh – HTS for Inhibitors of HP1-beta Chromodomain Interactions with Methylated Histone Tails | Chromobox protein homolog 1 (Homo sapiens), P83916 | AlphaScreen HP1-beta / biotin-H3K9me3 peptide binding | Potency, µM (top dose mostly 114 µM), for inactives: top-dose activity change, negative = inhibition, usual class: inhibitors | hit rate 0.56% among 390,000 | AID 540317, 2011; further: nearly all actives have a fitted effect of over 70% in size
Target sequence (P83916 whole entry, looked up): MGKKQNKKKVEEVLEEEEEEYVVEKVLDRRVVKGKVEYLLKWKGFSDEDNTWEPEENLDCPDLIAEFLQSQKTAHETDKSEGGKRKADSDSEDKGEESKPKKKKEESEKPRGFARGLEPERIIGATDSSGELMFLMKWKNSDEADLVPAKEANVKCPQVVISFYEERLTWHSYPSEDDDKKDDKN
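HP1-beta protein (50 nM final) preincubated 30 min at room temperature with biotinylated H3(1-18)K9me3 peptide (50 nM) in PBS pH 7.4, 0.01% Tween-20, then compound added for 30 min. AlphaScreen streptavidin donor/nickel chelate acceptor beads (10 ug/mL final), 30 min dark, luminescence read.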
JMJD2A Tudor inh – qHTS Assay for Inhibitors of JMJD2A-Tudor Domain; hit rate 4.4% among 390,000; AlphaScreen JMJD2A-Tudor / H3K4me3 peptide binding; Lysine-specific demethylase 4A (Homo sapiens), O75164; Potency, µM (series often up to 114 µM), without a hit: at the top dose activity change, negative = inhibition, most hits filed as inhibitors; AID 504339, 2011; further: on the % scale 0 is the no-effect control and ±100 the full control effect; nearly all actives have a fitted effect of over 50% in size
G9a inh – qHTS Assay for Inhibitors of Histone Lysine Methyltransferase G9a | Histone-lysine N-methyltransferase EHMT2 (Homo sapiens), Q96KQ7 | G9a H3K9 monomethylation, AlphaScreen, 2 h | Potency, µM (top dose mostly 102 µM), for the others: at the highest dose activity, negative = inhibition, hits mostly inhibitors | hit rate 8.8% among 350,000 | AID 504332, 2011; further: on the % scale 0 is the no-effect control and ±100 the full control effect; nearly all actives have a fitted effect of over 75% in size
Target sequence (Q96KQ7 913-1193 limits assumed): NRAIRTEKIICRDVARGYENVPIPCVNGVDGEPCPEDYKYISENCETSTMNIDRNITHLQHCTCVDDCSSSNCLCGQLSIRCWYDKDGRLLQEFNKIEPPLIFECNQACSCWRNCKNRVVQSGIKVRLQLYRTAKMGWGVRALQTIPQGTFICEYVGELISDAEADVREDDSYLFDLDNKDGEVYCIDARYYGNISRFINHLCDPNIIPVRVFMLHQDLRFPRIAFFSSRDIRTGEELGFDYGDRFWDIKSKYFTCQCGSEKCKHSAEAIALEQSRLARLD
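AlphaScreen read-out: biotin-H3K9 peptide (500 nM) methylation by 20 nM enzyme with 20 uM SAM, 2 h at room temperature after 15 min compound preincubation; anti-monomethyl H3K9 antibody plus donor/acceptor beads, 10 min dark.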
* marks the source's active call; other numbers are inactive results; i = inactive; u = inconclusive; x = not tested or not shown; [ ] = dose if it differs, or a comment. The call rests on the fitted dose curve; in most records, active means well fitted curve in the direction sought with a large enough effect; inconclusive means small, poorly fitted or top-dose-only effect, or another doubt; inactive means no such curve, though single readings can be large; an effect the other way counts as inactive or inconclusive. Potency means the concentration at half of the fitted maximal effect.

SMILES	12-LOX inh	BAZ2B block	Sfp inh	HP1b chromo inh	JMJD2A Tudor inh	G9a inh
CNC(=O)c1c(NC(=O)C(C)C)sc2c1CCC2	44%	u	-5%	25%	-4%	x
COC(=O)C(C)Oc1ccc2c(C)c(-c3ccc(OC)c(OC)c3)c(=O)oc2c1 (centres undefined)	28%	x	x	x	x	x
O=C(NC1CCCCCCC1)c1cc(-c2ccc(Cl)c(Cl)c2)nc2ccccc12	2%	x	x	x	x	x
Cc1nc(C)c(-c2csc(Nc3cccc(O)c3)n2)s1	u	u	-7%	12%	-25%	50µM*
COc1ccc(C(=O)Nc2ncccc2C)cc1Br	-4%	x	x	x	x	x
COc1ccc(C(=O)/C=C/Nc2cccc(O)c2)cc1	u	-30%	-10%	29%	11%	40µM*
COc1cc(O)c(C(C)=O)c(CC(=O)O)c1	u	40µM*	89µM*	u	32µM*	u
Cc1nc(-c2ccc(O)c(O)c2)cs1	7.1µM*	-36%	56µM*	u	4µM*	1.4µM*
O=C(NCc1ccc(F)cc1)c1cc2ccccc2o1	0%	-9%	14%	40%	1%	79µM*
Cc1ccc(SCCOCCN2CC(C)OC(C)C2)cc1 (centres undefined)	-6%	10%	11%	20%	-9%	u
CC(C)C[C@H]1CNC(=S)N1CC1CCN(CCC23CC4CC(CC(C4)C2)C3)CC1	u	x	x	37%	-19%	x
COc1ccc(C(=O)NC(=S)N2CCC(C)CC2)cc1	u	-20%	-4%	19%	-12%	16µM*
CN(C)CCCN(C(=O)c1ccc(S(=O)(=O)N2CCc3ccccc3C2)cc1)c1nc2c(F)cc(F)cc2s1	x	u	x	-5%	u	35µM*
O=C(Nc1cccc(F)c1)N1CCC(CCNC(=O)C2(c3ccccc3)CC2)CC1	32%	x	x	x	x	x
N#Cc1c(NC(=O)c2ccncc2)sc2c1CCC2	u	50µM*	u	-19%	63µM*	11µM*
COc1ccc(NC(=O)Nc2cccs2)cc1OC	u	u	45µM*	-24%	u	45µM*
N#C/C(=C\c1c(Cl)cccc1Cl)c1nc2ccccc2[nH]1	0%	-8%	-13%	22%	-25%	1%
Cc1ccc(-c2nc3ccccc3n2CCNC(=O)NCC(C)C)cc1	-14%	x	x	x	x	x
COCC(C)Nc1ccc(S(=O)(=O)N2CCCC2)cc1[N+](=O)[O-] (centres undefined)	-15%	-17%	0%	-9%	-17%	21%[59 µM]
CCc1cc2c(cc3c(=O)n(CC(=O)NC(C)c4ccccc4)ncn32)s1 (centres undefined)	u	-7%	x	9%	100µM*	-3%[59 µM]
Cc1csc(=Nc2ccccc2)n1Cc1ccco1	u	63µM*	-20%	u	45µM*	40µM*
c1ccc(-c2csc(Nc3ccccn3)n2)cc1	u	-36%	-15%	13%	-29%	-7%
Cc1ccccc1-c1nc(CS(=O)(=O)CC(=O)NCc2ccc3c(c2)OCO3)c(C)o1	-8%[57.4 µM]	-9%	0%	43%	-16%	50µM*
COC(=O)c1[nH]c2ccccc2c1NC(=O)CN1CCC2(CC1)OCCO2	-6%	x	x	x	x	x
O=C1COCC2(CN1Cc1cccc(OC(F)(F)F)c1)CN(c1ccccc1F)C2	6%[176 µM]	x	x	x	x	x
SMILES	12-LOX inh	BAZ2B block	Sfp inh	HP1b chromo inh	JMJD2A Tudor inh	G9a inh
CCOCCN1CCN(c2c(CC)c(C)nc3cc(-c4cc(OC)cc(OC)c4)nn23)CC1	70%	-36%	-4%	27%	-24%[11.4 µM]	-10%[59 µM]
CC(C)n1cnc2c(N(C)c3ccccc3)nc(N(CCN(C)C)Cc3ccccc3)nc21	-19%	32µM*	u	u	45µM*	u
Cc1noc([C@@H](C)NC(=O)c2nc3ccccc3[nH]2)c1C(=O)O	33%[176 µM]	x	x	x	x	x
CCCCOc1ccc(C2/C(=C(/O)c3ccc4c(c3)CC(C)O4)C(=O)C(=O)N2CCCN2CCOCC2)cc1OC (centres undefined)	u	-20%	5%	11%	u	56µM*
CN1CCN(CC(=O)Nc2cc(N(C)C)nc3ccccc23)CC1	1%	u	-13%	32%	-17%	50µM*
COc1cc(CC2COC(=O)C2(O)Cc2ccc(O)c(OC)c2)ccc1O (centres undefined)	0%	-2%	-9%	27%	-18%	5%[59 µM]
CCOc1ccc(NC(=S)N(CCCN2CCCC2)Cc2cccn2Cc2ccc(Cl)cc2)cc1	20%	u	-14%	5%	u	40µM*
CCc1ccc(C(=O)c2cn(CC(=O)Nc3ccc(F)c(F)c3)c3cc(OC)c(OC)cc3c2=O)cc1	-23%	79µM*	x	12%	-23%	-7%[59 µM]
CCN1CCN(c2ccc(S(=O)(=O)N(CC)CC)cc2NC(=O)c2ccc(F)cc2)CC1	-43%	x	x	x	x	x
CCN(c1ccccc1)S(=O)(=O)c1ccc(Cl)c(NC(=O)CSc2nnc(C)s2)c1	-2%	-11%	4%	6%[57 µM]	-13%	-33%
CCOC(=O)c1cc(-c2ccco2)nc2c1c(C)nn2-c1ccccc1Cl	32µM*	x	x	x	x	x
CCCC(=O)Nc1sc2c(c1C(=O)OC)C(C(=O)OC)CC2 (centres undefined)	0%	9%	-7%	11%	-11%	-3%[59 µM]
CC(C)CCNc1nc(C(=O)OCC(=O)NC(=O)NCC(C)C)cs1	-6%	x	x	x	x	x
CC(=O)C1=NN(c2ccccc2)C(c2cccs2)N1c1ccc(N(C)C)cc1 (centres undefined)	-18%	45µM*	9%	u	14µM*	28µM*
Cc1cc(O)c2c(C)c(CC(=O)NCCc3cccc(F)c3)c(=O)oc2c1	28µM*	x	x	x	x	x
COC(=O)CSC1=C(C#N)C(c2ccc(Cl)cc2)C(C(=O)OC)C(=O)N1 (centres undefined)	-28%	2%	-15%	-15%	-20%	45µM*
O=C(O)CC1(CC(=O)N2CCN(C(=O)CC3(CC(=O)O)CCCCC3)CC2)CCCCC1	-23%	x	x	x	x	x
COc1ccc(N2C(=O)CC(Sc3nc4ccccc4s3)C2=O)cc1 (centres undefined)	-2%	-21%	7%	41%	-3%	25µM*
CC(C)(C)c1cc[n+](-c2nc([O-])sc2C=O)cc1	1%	4%	25%	8%	-18%	12%
Cc1ccc(Cl)c2c1=NC(=O)C=2c1[nH]c(=S)[nH]c1O	u	u	40µM*	u	-26%	7.9µM*
